Screening results from PubChem BioAssay.
HT1080 IDH1KD tx = HT-1080 IDH1 knockdown cell toxicity (counter line); HT-1080 IDH1 knockdown viability, ATP luminescence, 48 h; Potency, µM (top dose mostly 46.1 µM), actives largely listed as cytotoxic; 360,000 compounds, 2% hits
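Using the IDH1-knockdown HT-1080 line run in the same batch and compound series as the NT line, viability after 48 h at 37 °C was determined by CellTiter-Glo luminescence and expressed as % activity.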
TDP1 cell CPT = growth inhibition of DT40 Tdp1-/-;hTDP1 cells with camptothecin (screen for TDP1 inhibitors); chicken DT40 Tdp1-/-;hTDP1 cells + 20 nM CPT, ATP luminescence, 48 h; Potency, µM (highest dose often 46.2 µM), hits mostly inhibitors; 420,000 compounds, 12% hits; further: nearly all actives have a fitted effect of over 55% in size
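Cell growth measured by CellTiter-Glo luminescence after a minimum 48 h, 37 C compound exposure with 20 nM CPT in Tdp1-knockout DT40 cells stably expressing hTDP1, seeded 400/well; qHTS titration format.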
DT40 TDP1 no CPT = qHTS for Inhibitors of human tyrosyl-DNA phosphodiesterase 1 (TDP1): qHTS in cells in absence of CPT | 420,000 compounds, 15% hits | Potency, µM (series often up to 46.2 µM), hits mostly inhibitors | DT40 Tdp1-/- hTDP1 cells, no CPT, ATP luminescence, 48 h; further: nearly all actives have a fitted effect of over 55% in size
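No-CPT arm: Tdp1-/-;hTDP1 DT40 cells (400/well) plus compounds, incubated ≥48 hr at 37 °C. Readout CellTiter-Glo luminescence.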
IL-1B inflam inh = inflammasome signaling inhibition, IL-1 beta readout; THP-1 LPS/ATP IL-1B secretion, AlphaLISA, 16 h; active compounds read low; activity change, % at 57.5 µM; 360,000 compounds, 4.7% hits; AID 743279; in the data active means activity change below about -50%; inconclusive means mostly about -30% to -49%
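Secreted IL-1B measured by AlphaLISA bead assay after 16 h compound exposure of THP-1 cells; compounds (final up to 57.5 uM) added 1 h before LPS (250 ng/mL) and ATP (1.25 mM) stimulation; lower signal means less secretion.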
HT1080-NT tox = kills 2HG-producing HT-1080-NT fibrosarcoma cells; Potency, µM (top dose mostly 46.1 µM), most hits filed as cytotoxic; HT-1080-NT fibrosarcoma viability, CellTiter-Glo ATP luminescence, 48 h; 360,000 compounds, 1.6% hits;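 further: NT is the 2HG producing partner of a matched IDH1 knockdown line; nearly all actives have a fitted effect of over 55% in size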
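Luminescent CellTiter-Glo readout after 48 hours of compound exposure at 37 degrees C defined viability of HT-1080-NT cells. Activity was normalized to DMSO wells and cell-free media wells; concentration-response curves were fitted and assigned curve classes.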
Each line names hits and unclear results; the compound was inactive in the other large screens; ! = not confirmed by another sample. An excerpt weighted towards active compounds, which were near 19% of everything screened. Unless noted, the call rests on the fitted dose curve; in most records, active means well fitted curve in the direction sought with a large enough effect; inconclusive means small, poorly fitted or top-dose-only effect, or another doubt; inactive means no such curve, though single readings can be large; an effect the other way counts as inactive or inconclusive.

CCOc1cc(CNCCc2ccccc2F)ccc1OC	TDP1 cell CPT inconclusive, DT40 TDP1 no CPT inconclusive
CCC(c1nnnn1Cc1ccccc1)N1CCC2(CC1)C(=O)NCN2c1ccccc1 (centres undefined)	TDP1 cell CPT inconclusive, DT40 TDP1 no CPT inconclusive
NCC(=O)c1ccc2ccccc2c1	none (no result: HT1080 IDH1KD tx, IL-1B inflam inh, HT1080-NT tox)
O=P(O)(O)Oc1ccccc1P(=O)(c1ccccc1)c1ccccc1	none
CCOc1nc(NC(C)C)nc(N2CC3CC(C2)c2cccc(=O)n2C3)n1 (centres undefined)	TDP1 cell CPT 18µM, DT40 TDP1 no CPT inconclusive
O=C(CCC(=O)N1C[C@H]2C[C@@H](C1)c1cccc(=O)n1C2)NCc1ccc(F)cc1	none
CCc1nc2ccccc2c(=O)n1-c1ccc2ccccc2c1	TDP1 cell CPT inconclusive, DT40 TDP1 no CPT inconclusive
Cc1ccsc1C(=O)C1CCCN(Cc2cnc(N3CCCC3)s2)C1 (centres undefined)	TDP1 cell CPT 11.6µM, DT40 TDP1 no CPT 18.4µM
Cc1cccc(C(O)c2ncc(-c3ccccc3Cl)[nH]2)c1C (centres undefined)	TDP1 cell CPT inconclusive, DT40 TDP1 no CPT inconclusive
COc1cc2c(c(OC)c1OC)-c1ccc(O)c(=O)cc1[C@@H](N)CC2	HT1080 IDH1KD tx inconclusive, HT1080-NT tox inconclusive
Cc1ccc(NP(=O)(Oc2ccccc2F)Oc2ccccc2F)cc1C	TDP1 cell CPT inconclusive, DT40 TDP1 no CPT inconclusive, IL-1B inflam inh -84
COc1cc2c(c(OC)c1OC)-c1ccc(OC)c(=O)cc1[C@@H](NC(C)=O)CC2	HT1080 IDH1KD tx inconclusive, TDP1 cell CPT 0.016µM, DT40 TDP1 no CPT 0.19µM!, HT1080-NT tox inconclusive
O=c1c(O)c(-c2ccc(O)c(O)c2)oc2c(O)c(O)cc(O)c12	TDP1 cell CPT 18µM, DT40 TDP1 no CPT inconclusive (no result: HT1080 IDH1KD tx, IL-1B inflam inh, HT1080-NT tox)
COc1ccc(N2C(=O)NC(=O)/C(=C\c3ccc([N+](=O)[O-])s3)C2=O)cc1	TDP1 cell CPT 13µM, DT40 TDP1 no CPT inconclusive, IL-1B inflam inh inconclusive
CCN(CC)c1ccc2c(cc1=O)[C@@H](NC)CCc1cc(OC)c(OC)c(OC)c1-2	HT1080 IDH1KD tx inconclusive, TDP1 cell CPT 1.2µM, DT40 TDP1 no CPT 1.2µM, HT1080-NT tox 1.3µM
CCOC(=O)C(O)(c1ccc(NC(=S)NC(=O)c2ccc(Cl)cc2Cl)cc1)C(F)(F)F (centres undefined)	TDP1 cell CPT inconclusive, DT40 TDP1 no CPT 25.9µM, IL-1B inflam inh inconclusive
O=C1NC(=O)N(c2ccccc2)C(=O)/C1=C/c1ccc(Sc2ccccc2)o1	HT1080 IDH1KD tx inconclusive, TDP1 cell CPT inconclusive, DT40 TDP1 no CPT inconclusive, IL-1B inflam inh -101, HT1080-NT tox inconclusive
O=c1[nH]c2ccccc2n1C1CCN(Cc2ccc(-c3nc4ccccc4nc3-c3ccccc3)cc2)CC1	HT1080 IDH1KD tx inconclusive, TDP1 cell CPT 12µM, DT40 TDP1 no CPT 15µM, HT1080-NT tox inconclusive
CCN1CCN(c2ccc(N)c(C)c2)CC1	TDP1 cell CPT inconclusive, DT40 TDP1 no CPT inconclusive
CC(=O)N1CC2CC(C1)c1cccc(=O)n1C2 (centres undefined)	none (no result: HT1080 IDH1KD tx, IL-1B inflam inh, HT1080-NT tox)
CCOC(=O)C(NC(=O)CCl)(Nc1ccc(C(O)(C(=O)OCC)C(F)(F)F)cc1)C(F)(F)F (centres undefined)	TDP1 cell CPT inconclusive, DT40 TDP1 no CPT inconclusive, IL-1B inflam inh -89.0
CCOc1ccc(N2C(=O)NC(=O)/C(=C\c3cc(OC)c(OC)cc3[N+](=O)[O-])C2=O)cc1	TDP1 cell CPT inconclusive, DT40 TDP1 no CPT inconclusive, HT1080-NT tox inconclusive
CCN(CC)CCCNC(=O)c1c(O)c2ccccc2n(Cc2ccccc2)c1=O	TDP1 cell CPT 18µM, DT40 TDP1 no CPT 23µM
O=C(CNC(=O)c1cccs1)NCC(=O)OCC(=O)c1ccc([N+](=O)[O-])cc1	TDP1 cell CPT 18µM, DT40 TDP1 no CPT inconclusive
Cc1cc(OC(C)C(=O)NCC(O)c2ccccc2)c2c3c(c(=O)oc2c1)CCCC3 (centres undefined)	TDP1 cell CPT inconclusive, DT40 TDP1 no CPT inconclusive
O=C1C=C2C=C[C@@H]3C[C@@]2(O1)[C@H]1CCCCN31	TDP1 cell CPT 12µM, DT40 TDP1 no CPT 7.5µM (no result: HT1080 IDH1KD tx, IL-1B inflam inh, HT1080-NT tox)
CCN1CCN(Cc2ccc(OC(F)(F)F)cc2)CC1	none
C[C@@H]1CN([C@H](C)CO)C(=O)CCCn2cc(nn2)CO[C@H]1CN(C)C(=O)Oc1ccc2ccccc2c1	none
COc1cccc(N2CCN(C(=O)C3CCCN(S(=O)(=O)c4ccc5c(c4)oc(=O)n5C)C3)CC2)c1 (centres undefined)	TDP1 cell CPT 18.4µM, DT40 TDP1 no CPT 14.6µM
COC(=O)CC(=O)c1ccc2c(c1)OCO2	TDP1 cell CPT inconclusive
CCOC(=O)C(NC(=O)C(Cc1ccc(N(CCCl)CCCl)cc1)NC(C)=O)C(C)C (centres undefined)	none
Cc1ccc(C(=O)Nc2nc3ccccc3[nH]2)cc1	HT1080 IDH1KD tx inconclusive, TDP1 cell CPT inconclusive, DT40 TDP1 no CPT 18.4µM, HT1080-NT tox inconclusive
Cc1ccccc1-c1ccc2c(c1)CNCc1cnnn1-2	DT40 TDP1 no CPT inconclusive, HT1080-NT tox inconclusive
CC(O)C1C=CC=CC(=O)OC2CC3OC4C5OC5(C)CCC4(COC(=O)C4OC4(C)C(O)CO1)C2(C)C31CO1 (centres undefined)	TDP1 cell CPT 0.052µM, DT40 TDP1 no CPT 0.052µM, IL-1B inflam inh -100, HT1080-NT tox inconclusive (no result: HT1080 IDH1KD tx)
CC(=O)c1cccc(OCC(=O)N2CCN(CC(=O)Nc3cccc(F)c3)CC2)c1	DT40 TDP1 no CPT inconclusive
CC(=O)NC(Cc1ccc(N(CCCl)CCCl)cc1)C(=O)NCC(=O)NCC(=O)O (centres undefined)	TDP1 cell CPT 6.51µM, DT40 TDP1 no CPT 10.3µM
Cc1cccc(NP(=O)(Oc2ccccc2F)Oc2ccccc2F)c1	HT1080 IDH1KD tx inconclusive, TDP1 cell CPT inconclusive, DT40 TDP1 no CPT inconclusive, IL-1B inflam inh -99
COc1cc(/C=C2/C(=O)NC(=O)N(c3ccccc3)C2=O)ccc1O	none
CCOP(=O)(OCC)c1nc(-c2cccc3ccccc23)oc1N1CCCCC1	HT1080 IDH1KD tx inconclusive, TDP1 cell CPT 21µM, DT40 TDP1 no CPT inconclusive, IL-1B inflam inh inconclusive, HT1080-NT tox inconclusive
O=[N+]([O-])c1cccc(NP(=O)(Oc2ccccc2)Oc2ccccc2)c1	HT1080 IDH1KD tx inconclusive, TDP1 cell CPT inconclusive, DT40 TDP1 no CPT inconclusive, HT1080-NT tox inconclusive
Cc1ccsc1C(=O)C1CCCN(Cc2cc3ccccc3o2)C1 (centres undefined)	TDP1 cell CPT inconclusive, DT40 TDP1 no CPT inconclusive
c1ccc2c(c1)sc1ccccc12	TDP1 cell CPT inconclusive (no result: HT1080 IDH1KD tx, IL-1B inflam inh, HT1080-NT tox)
C[C@]12Cc3nonc3C[C@@H]1CC[C@@H]1[C@@H]2CC[C@@]2(C)[C@H]1CC[C@]2(C)O	DT40 TDP1 no CPT inconclusive (no result: HT1080 IDH1KD tx, IL-1B inflam inh, HT1080-NT tox)
CC(=O)OC1C(=O)OCC23CCC4(C)OC4C2OC2CC(OC(=O)C=CC=CC(=O)OCCC1C)C3(C)C21CO1 (centres undefined)	TDP1 cell CPT 0.15µM, DT40 TDP1 no CPT 0.021µM, IL-1B inflam inh -101, HT1080-NT tox 1.5µM (no result: HT1080 IDH1KD tx)
CCCCn1c(/N=C/c2c[nH]c3ccccc23)nc2ccccc21	HT1080 IDH1KD tx inconclusive, TDP1 cell CPT inconclusive, DT40 TDP1 no CPT 21µM, IL-1B inflam inh -52, HT1080-NT tox inconclusive
Cc1ccc(CN2CCCC(C(=O)c3sccc3C)C2)o1 (centres undefined)	DT40 TDP1 no CPT 20.6µM
c1ccc(CN2Cc3ccccc3-n3nncc3C2)nc1	none
COc1cccc(C2CCN(CC(=O)Nc3cc(Cl)ccc3OC)CC2O)c1 (centres undefined)	none
